Assay outcomes (PubChem BioAssay)
IL-1B inflam inh: blocks inflammasome-driven IL-1 beta release; AID 743279; THP-1 LPS/ATP IL-1B secretion, AlphaLISA, 16 h; hits give low values; 360,000 compounds, 4.7% hits; activity change, % at 57.5 µM; in the data active means activity change below about -50%; inconclusive means mostly about -30% to -49%
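Secreted IL-1B measured by AlphaLISA bead assay after 16 h compound exposure of THP-1 cells; compounds (final up to 57.5 uM) added 1 h before LPS (250 ng/mL) and ATP (1.25 mM) stimulation; lower signal means less secretion.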
DT40 TDP1 CPT: DT40-hTDP1 cell growth loss with CPT; chicken DT40 Tdp1-/-;hTDP1 cells + 20 nM CPT, ATP luminescence, 48 h; Potency, µM (highest dose often 46.2 µM), without a hit: top-dose activity change, negative = growth inhibition, actives largely listed as inhibitors; 420,000 compounds, 12% hits; AID 686979; further: potency means the concentration at half of the fitted maximal effect; nearly all actives have a fitted effect of over 55% in size
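Chicken DT40 Tdp1-/- cells complemented with human TDP1, 400 cells/well, exposed to compounds plus 20 nM camptothecin for at least 48 h at 37 C; viability read as ATP content by CellTiter-Glo luminescence.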
HT1080 IDH1KD tx: toxicity to HT-1080 IDH1 knockdown cells (counter line) | HT-1080 IDH1 knockdown viability, ATP luminescence, 48 h | Potency, µM (titrated, usually from 46.1 µM), for the others: top-dose activity, negative = toxicity, usual class: cytotoxic | 360,000 compounds, 2% hits | AID 686971;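 further: potency means the concentration at half of the fitted maximal effect; 0% = DMSO wells and -100% = cell-free medium wells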
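HT-1080-IDH1KD cells (IDH1 knocked down), 750/well in RPMI with 5% FBS, treated with compound 48 h at 37 degrees C. Viability by CellTiter-Glo luminescence, normalised to DMSO and no-cell wells; concentration-response curves classed.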
DT40 TDP1 no CPT: qHTS for Inhibitors of human tyrosyl-DNA phosphodiesterase 1 (TDP1): qHTS in cells in absence of CPT. Potency, µM (highest dose often 46.2 µM), for inactives: top-dose activity change, negative = growth inhibition, actives largely listed as inhibitors. 420,000 compounds, 15% hits. AID 686978, 2013. DT40 Tdp1-/- hTDP1 cells, no CPT, ATP luminescence, 48 h; further: potency means the concentration at half of the fitted maximal effect; nearly all actives have a fitted effect of over 55% in size
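Camptothecin absent (DMSO only). Human TDP1-complemented DT40 knockout cells, 400 cells/well, 37 °C for minimum 48 hr; ATP measured via CellTiter-Glo, 30 min dark incubation, luminescence.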
HT1080NT lethal: kills 2HG-producing HT-1080-NT fibrosarcoma cells | HT-1080-NT fibrosarcoma viability, CellTiter-Glo ATP luminescence, 48 h | Potency, µM (series often up to 46.1 µM), for the others: at the highest dose activity, negative = less viability, usual class: cytotoxic | 360,000 compounds, 1.6% hits | AID 686970;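 further: NT is the 2HG producing partner of a matched IDH1 knockdown line; potency means the concentration at half of the fitted maximal effect; 0% = DMSO-treated cells and -100% = media-only wells without cells; nearly all actives have a fitted effect of over 55% in size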
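A 48-hour cytotoxicity screen used HT-1080-NT cells plated 2 hours before compound delivery. ATP-based CellTiter-Glo luminescence measured viability, normalized to DMSO and no-cell controls.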
The depositor's hits bear a star; [ ] = dose if it differs, or a comment. The list is not random: actives were taken first. Their share in the collection is about 19%. Unless noted, the call rests on the fitted dose curve; in most records, active means well fitted curve in the direction sought with a large enough effect; inconclusive means small, poorly fitted or top-dose-only effect, or another doubt; inactive means no such curve, though single readings can be large; an effect the other way counts as inactive or inconclusive. Unless noted, on the % scale 0 is the no-effect control and ±100 the full control effect.

What do the screens show for `CN1C(=O)/C(=C/c2ccccc2F)Sc2ccc(C(=O)NCC3CCCO3)cc21` (stereo not given)?
IL-1B inflam inh: inconclusive; DT40 TDP1 CPT: 23µM*; HT1080 IDH1KD tx: inconclusive; DT40 TDP1 no CPT: inconclusive; HT1080NT lethal: -10%

Results for Cc1ccc(NC(=O)c2cccnc2C(=O)O)nc1 ?
IL-1B inflam inh: -12; DT40 TDP1 CPT: -23%; HT1080 IDH1KD tx: 12%; DT40 TDP1 no CPT: -4%; HT1080NT lethal: 8%

What do the screens show for `COc1cccc(NC(=O)CN(C)C(=O)c2ccc(S(=O)(=O)Nc3ccccc3F)cc2)c1`?
IL-1B inflam inh: 14; DT40 TDP1 CPT: -16%; HT1080 IDH1KD tx: -11%; DT40 TDP1 no CPT: -17%; HT1080NT lethal: -3%

How did Cc1ccc(NC(=O)CN(C)CC(=O)Nc2cccc(F)c2)cc1S(=O)(=O)N1CCCCCC1 do in these assays?
IL-1B inflam inh: -77*; DT40 TDP1 CPT: inconclusive; HT1080 IDH1KD tx: inconclusive; DT40 TDP1 no CPT: inconclusive; HT1080NT lethal: inconclusive

Results for CC(=O)c1ccc(-n2c(=O)[nH]c(=O)c3c(N)c(C(=O)c4ccc(Cl)cc4)sc32)cc1 ?
IL-1B inflam inh: 179; DT40 TDP1 CPT: inconclusive; HT1080 IDH1KD tx: 23µM*; DT40 TDP1 no CPT: 3.7µM*; HT1080NT lethal: 21µM*

Results for COc1ccc(C2C=C(c3ccccc3)Nc3nc(NC(C)=O)nn32)cc1 (stereo not given) ?
DT40 TDP1 CPT: -27%; DT40 TDP1 no CPT: inconclusive

How did CCOc1ccc(NC(=O)NC(C)c2c(-n3cccc3)sc3c2CCN(CC)C3)cc1 (stereo not given) do in these assays?
DT40 TDP1 CPT: 21µM*; DT40 TDP1 no CPT: 18µM*

How did CCOC(=O)c1ccc(NC(=O)CNS(=O)(=O)c2ccccc2)cc1 do in these assays?
IL-1B inflam inh: -5; DT40 TDP1 CPT: inconclusive; HT1080 IDH1KD tx: 6%[9.24 µM]; DT40 TDP1 no CPT: inconclusive; HT1080NT lethal: 6%

What do the screens show for `Cc1ccc(C(C(=O)NC(C)(C)C)N(Cc2cccnc2)C(=O)C(=O)NC2CCCCC2)o1` (stereo not given)?
IL-1B inflam inh: 31; DT40 TDP1 CPT: 16%; HT1080 IDH1KD tx: 13%; DT40 TDP1 no CPT: 3%; HT1080NT lethal: 23%

What do the screens show for `COc1cc(OC)c(N(C)C(=O)c2c(C)oc3ncnc(N4CCCCC4)c23)cc1Cl`?
DT40 TDP1 CPT: inconclusive; DT40 TDP1 no CPT: 16µM*

What do the screens show for `CCCNC(=O)c1cc(C2CCCCN2C(=O)c2ccc3ccccc3c2)on1` (stereo not given)?
IL-1B inflam inh: 1; DT40 TDP1 CPT: inconclusive; HT1080 IDH1KD tx: 18%; DT40 TDP1 no CPT: inconclusive; HT1080NT lethal: -1%

Results for CC(C)c1ccc(N(C(=O)c2cc3ccccc3oc2=O)C2C=CS(=O)(=O)C2)cc1 (stereo not given) ?
IL-1B inflam inh: -5; DT40 TDP1 CPT: inconclusive; HT1080 IDH1KD tx: 10%; DT40 TDP1 no CPT: 13µM*; HT1080NT lethal: 9%

How did COCCN(Cc1ccc(C)cc1)C(=O)[C@H]1O[C@@H](n2ccc(=O)[nH]c2=O)[C@H](O)[C@@H]1O do in these assays?
IL-1B inflam inh: 20; DT40 TDP1 CPT: -27%; HT1080 IDH1KD tx: 10%; DT40 TDP1 no CPT: -5%; HT1080NT lethal: 26%

How did COc1ccc2c(c1)NC(c1cccnc1)=NC(c1ccc(F)cc1)=N2 do in these assays?
DT40 TDP1 CPT: 15µM*; DT40 TDP1 no CPT: 9.2µM*

What do the screens show for `CC/C(=C(/CC)c1ccc(O)cc1)c1ccc(O)cc1`?
IL-1B inflam inh: 0; DT40 TDP1 CPT: inconclusive; HT1080 IDH1KD tx: 15µM*; DT40 TDP1 no CPT: inconclusive; HT1080NT lethal: inconclusive

How did Cc1ccccc1NC(=O)CCc1c(C)nn(-c2ccc(N3CCOCC3)nn2)c1C do in these assays?
IL-1B inflam inh: 9; DT40 TDP1 CPT: 5%; HT1080 IDH1KD tx: -6%; DT40 TDP1 no CPT: -1%; HT1080NT lethal: 0%

What do the screens show for `CCOc1ccccc1CN1CCNC(=O)C1CC(=O)NCCN1CCOC1=O` (stereo not given)?
IL-1B inflam inh: 0; DT40 TDP1 CPT: -9%; HT1080 IDH1KD tx: 22%; DT40 TDP1 no CPT: 24%; HT1080NT lethal: 12%

What do the screens show for `COCCNC(=O)c1[nH]c2cc(C)ccc2c1Sc1ccc(Cl)cc1`?
DT40 TDP1 CPT: 0%; DT40 TDP1 no CPT: -10%

What do the screens show for `CC[C@@H]1Cc2[nH]c(=O)[nH]c(=O)c2[C@H](c2ccc(Cl)cc2)O1`?
IL-1B inflam inh: 47; DT40 TDP1 CPT: 11%; HT1080 IDH1KD tx: 7%; DT40 TDP1 no CPT: -13%; HT1080NT lethal: 19%

How did CC(C)(C)NC(=O)C(=O)N/N=C/c1cccs1 do in these assays?
IL-1B inflam inh: 37; DT40 TDP1 CPT: -2%; HT1080 IDH1KD tx: 8%; DT40 TDP1 no CPT: -1%; HT1080NT lethal: 9%

Results for CCOc1ccc(CCNC(=O)CN2C(=O)c3cccnc3Oc3ccc(C)cc32)cc1OCC ?
IL-1B inflam inh: 12; DT40 TDP1 CPT: 21µM*; HT1080 IDH1KD tx: 2%; DT40 TDP1 no CPT: inconclusive; HT1080NT lethal: -11%

How did COc1ccc(-c2ccc3c(c2)c(C#Cc2ccsc2)c(-c2cc(OC)cc(OC)c2)n3C)cc1 do in these assays?
IL-1B inflam inh: 21; DT40 TDP1 CPT: 0%; HT1080 IDH1KD tx: -1%; DT40 TDP1 no CPT: inconclusive; HT1080NT lethal: -6%

Results for CN(CC(=O)Nc1ccc(N2CCOCC2)cc1)C(=O)c1cc(F)c(F)cc1Cl ?
IL-1B inflam inh: -18; DT40 TDP1 CPT: 8%; HT1080 IDH1KD tx: 15%; DT40 TDP1 no CPT: -8%; HT1080NT lethal: 18%

Results for C/C(=N\NC(=O)c1ccc(C)cc1)c1c(C)[nH]n(-c2ccccc2)c1=O ?
IL-1B inflam inh: 130; DT40 TDP1 CPT: 4.6µM*; HT1080 IDH1KD tx: 15µM*; DT40 TDP1 no CPT: 4.1µM*; HT1080NT lethal: inconclusive

What do the screens show for `CC(NC(=O)CN1CCCC1)c1ccccc1` (stereo not given)?
IL-1B inflam inh: -10; DT40 TDP1 CPT: 11%; HT1080 IDH1KD tx: 9%; DT40 TDP1 no CPT: 5%; HT1080NT lethal: -5%

How did CN(c1ccccc1C(=O)O)S(C)(=O)=O do in these assays?
IL-1B inflam inh: -1; DT40 TDP1 CPT: 10%; HT1080 IDH1KD tx: 16%; DT40 TDP1 no CPT: -7%; HT1080NT lethal: 2%

Results for CN(C(=O)c1cccs1)C1(C)CCS(=O)(=O)C1 (stereo not given) ?
IL-1B inflam inh: -3; DT40 TDP1 CPT: -15%; HT1080 IDH1KD tx: -1%; DT40 TDP1 no CPT: 26%; HT1080NT lethal: 1%

How did N#Cc1nc(-c2ccccc2Cl)oc1N1CCCCC1 do in these assays?
IL-1B inflam inh: -51*; DT40 TDP1 CPT: inconclusive; HT1080 IDH1KD tx: -1%; DT40 TDP1 no CPT: 9.2µM*; HT1080NT lethal: -2%

Results for COc1ccc2nc(C)cc(Nc3ccc(N4CCOCC4)cc3)c2c1 ?
DT40 TDP1 CPT: inconclusive; HT1080 IDH1KD tx: 11%[9.24 µM]; DT40 TDP1 no CPT: 21µM*; HT1080NT lethal: inconclusive

What do the screens show for `CC(C)(C)c1ccc(C(=O)C[n+]2ccc(Cl)c3ccc(Cl)cc32)cc1`?
DT40 TDP1 CPT: 0.89µM*; DT40 TDP1 no CPT: 0.35µM*
